Bioassay records deposited in PubChem by National Center for Advancing Translational Sciences (NCATS).
In the library only some 5% were active in any assay of this set; here they are far more common.
Vaccinia mCherry: inhibitors of vaccinia virus infection (mCherry reporter signal); Vaccinia virus mCherry reporter infection, fluorescence; Potency, µM (top dose mostly 36.5 µM), actives largely listed as inhibitors; AID 720579; 0.63% of 310,000 active; calls by dose curve; tested in A549 cells; also: nearly all actives have a fitted effect of over 35% in size
HCMV inh: inhibitors of human cytomegalovirus; AID 1259415; activity change, negative = inhibition, % at 57.5 µM; HFF cells, HCMV-luciferase reporter, 72 h; active compounds read low; 4.5% of 410,000 active; in the data active = activity change below about -60%; inconclusive = no clear call, values can overlap the other calls; inactive = above about -39%
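Luciferase read-out from HCMV-luciferase-infected HFFs (MOI 1 PFU/cell) 72 h post infection at 37C; compounds added after 16 h cell attachment; activity normalized between buffer-only basal and Salinomycin (10uM) inhibitor controls.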
VACV Venus inh: vaccinia inhibition (Venus reporter); Vaccinia virus Venus reporter expression, fluorescence; Potency, µM (series often up to 36.5 µM), usual class: inhibitors; 0.46% of 330,000 active; calls by dose curve; tested in A549 cells; also: nearly all actives have a fitted effect of over 30% in size
LmPK inh: LmPK (Leishmania mexicana) enzyme inhibition; purified LmPK, Kinase-Glo ATP luminescence, 1 h; Potency, µM (highest dose often 57.5 µM), usual class: inhibitors; 0.37% of 290,000 active
Target sequence (Q27686 whole entry, looked up): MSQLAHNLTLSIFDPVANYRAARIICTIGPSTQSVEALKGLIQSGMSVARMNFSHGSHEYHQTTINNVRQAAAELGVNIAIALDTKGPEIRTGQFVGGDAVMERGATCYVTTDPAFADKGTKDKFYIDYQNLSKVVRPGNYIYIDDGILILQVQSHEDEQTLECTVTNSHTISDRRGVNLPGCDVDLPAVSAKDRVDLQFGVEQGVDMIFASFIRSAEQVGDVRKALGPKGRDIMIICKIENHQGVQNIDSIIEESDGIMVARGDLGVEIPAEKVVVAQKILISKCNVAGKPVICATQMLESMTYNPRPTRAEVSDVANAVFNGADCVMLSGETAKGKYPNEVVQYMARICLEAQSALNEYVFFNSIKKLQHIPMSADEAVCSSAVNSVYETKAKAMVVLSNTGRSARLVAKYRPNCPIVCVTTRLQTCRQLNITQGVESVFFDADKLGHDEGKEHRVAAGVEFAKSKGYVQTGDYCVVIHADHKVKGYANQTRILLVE
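qHTS format; LmPK 0.1 nM; substrates PEP 0.5 mM and ADP 0.1 mM. One-hour room-temperature incubation, then coupled luciferase luminescence; 0.5 nM enzyme wells mark activation.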
Tb PYK inh: T. brucei pyruvate kinase inhibition | Q57TT1 | TbPYK enzyme, Kinase-Glo Plus ATP luminescence, 45 min | Potency, µM (doses to about 76.8 µM), usual class: inhibitors | 0.12% of 410,000 active | AID 624173; also: nearly all actives have a fitted effect of over 50% in size
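Luminescence from Kinase-Glo Plus, added after a 45-minute room-temperature reaction, served as the end-point read-out. The enzyme and substrate were preincubated with compound before ADP (130 uM final) initiated turnover. Concentration-effect curves came from normalized qHTS data.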
A number is an active result; i = inactive; ? = inconclusive; nt = no result shown; ! = a repeat was not active. Unless noted, calls follow the shape of the dose curve; as a rule, active = well fitted curve in the direction sought with a large enough effect; inconclusive = small, poorly fitted or top-dose-only effect, or another doubt; inactive = no such curve, though single readings can be large; an effect the other way counts as inactive or inconclusive.

SMILES | Vaccinia mCherry | HCMV inh | VACV Venus inh | LmPK inh | Tb PYK inh
Cc1ccc2c(c1)C1NC(=S)NC(C)(O2)C1C(=O)Nc1ccc(Cl)cc1 (stereo not given) | i | i | i | i | i
O=C(NCCc1cnccn1)C1CCC(=O)N(Cc2ccc(Cl)cc2)C1 (stereo not given) | i | i | i | i | i
COc1ccc(-n2cc(-c3ccccc3)[nH]c2=S)c(OC)c1 | nt | -65 | nt | i | i
CC(Cl)C(=O)N1c2ccccc2CCc2ccccc21 (stereo not given) | nt | i | nt | i | i
CCOC(=O)N1CCN(C(=O)C2CCCN(S(=O)(=O)c3cc(C)ccc3OC)C2)CC1 (stereo not given) | i | i | i | i | i
COc1ccc(OCC(=O)N/N=C(\C)c2cc3ccccc3o2)cc1 | i | i | i | i | i
O=C(COc1cccc2cccnc12)N/N=C/c1ccccc1O | 2.5µM | ? | i | i | i
COc1cc(CNc2ccc3[nH]c(=O)[nH]c3c2)cc(Br)c1OCC(=O)NC(C)(C)C | nt | -71 | nt | i | i
CN(Cc1ccccc1)C(=O)c1ccc(NC(=O)Cc2ccc(NC(=O)C3CCN(C(=O)CCc4ccccc4)CC3)cc2)cc1 | ? | -88.6 | ? | nt | i
Cc1ccc(-n2c(=O)c3c(C)c(C)sc3n(Cc3ccc(F)cc3Cl)c2=O)cc1C | i | i | i | nt | i
COc1ccc(C(CNC(=O)c2ccc(N3CCCC3=O)cc2)N2CCCC2)cc1 (stereo not given) | i | i | i | nt | i
Cc1cc(C)n(-c2nc(NCCN(C)C)c3c4c(sc3n2)CCCC4)n1 | ? | -82 | i | i | i
O=C(O)c1ccc(-n2c(-c3ccc(Br)cc3)n[nH]c2=S)cc1 | i | nt | i | 7.08µM | ?
CS(=O)(=O)N1CCC(C(=O)N2CCN(c3cccc(Cl)c3)CC2)CC1 | i | i | i | i | i
O=C(Nc1ccc(Cl)cc1)Nc1nnc(SCc2ccc(Cl)cc2)s1 | nt | i | nt | i | i
Cc1nnc(SC(=O)N2c3ccccc3Sc3ccccc32)s1 | 10µM | ? | ? | i | i
c1ccc(Nc2nc(NCC3CCCO3)c3ccccc3n2)cc1 (stereo not given) | ? | ? | i | i | i
Nc1nc(N)c(N)c(=O)[nH]1 | i | nt | i | nt | nt
COc1ccccc1CNc1ncnc2nc[nH]c12 | 3.5µM! | i | ? | i | i
CCCCOc1ccc(CNC(=O)CCCN2C(=O)CSc3c2c(C)nn3-c2ccccc2)cc1 | i | -70.4 | i | nt | i
CC(=O)O[C@H]1C[C@@H]2CC[C@@H]3[C@H](CC[C@@]4(C)[C@H]3C[C@H]([N+]3(C)CCCCC3)[C@@H]4OC(C)=O)[C@@]2(C)C[C@@H]1N1CCCCC1 | nt | nt | nt | nt | i
Cc1nc2n(c(=O)c1CCN1CCC(c3noc4cc(F)ccc34)CC1)CCC[C@H]2O | i | nt | i | nt | nt
Cc1c(C(=O)NCc2ccc(Cl)c(Cl)c2)sc(=O)n1Cc1ccc(S(C)(=O)=O)cc1 | i | -80 | i | nt | i
COc1ccccc1Nc1ncnc2nc[nH]c12 | nt | i | nt | i | i
CC(=NNc1ccc2ccccc2n1)c1ccccc1O | i | -61 | i | nt | i
SMILES | Vaccinia mCherry | HCMV inh | VACV Venus inh | LmPK inh | Tb PYK inh
N#Cc1cc2sc3nnc(-c4ccncc4)n3c2cc1C#N | i | -62 | ? | i | i
COC(=O)c1cc2sccc2n1Cc1nc(-c2ccc(Cl)cc2)oc1C | i | i | i | i | i
O=c1c2c3c(sc2n(CCN2CCCCC2)c(=O)n1Cc1ccco1)CCCCC3 | nt | i | nt | i | i
CC(=O)Nc1ccc(OCC(O)Cn2c(C)nc3ccccc32)cc1 (stereo not given) | i | i | i | i | i
Cc1cc(=O)c2cc(C(=O)Nc3ccccc3)ccc2[nH]1 | i | i | i | nt | i
O=[N+]([O-])c1ccc2[nH]ccc2c1 | nt | i | nt | nt | nt
CCCOC(=O)Nc1ccc([As](=O)(O)O)cc1NC(=O)OCCC | i | -80.1 | i | i | i
O=C(COc1coc(CN2CCc3ccccc32)cc1=O)NCCc1ccccc1 | i | i | i | nt | i
O=c1cc(N2CCCCC2)c(-c2ccccc2)nn1Cc1ccccc1 | i | i | i | i | i
Cc1nc(-c2ccccn2)nc(SCC(=O)c2ccccc2)c1Cl | ? | -82 | ? | i | i
CCC1(O)C(=O)OCc2c1cc1n(c2=O)Cc2cc3cc(O)ccc3nc2-1 (stereo not given) | ? | -107 | ? | nt | ?
O=C(Cc1csc(Nc2nc(=S)[nH]c3ccccc23)n1)NCCCN1CCN(c2ccccc2F)CC1 | ? | -98 | ? | i | i
O=c1sc2ccccc2n1COc1ccc(Cl)cc1 | i | i | i | i | i
Cc1c(C(=O)NCc2ccc3c(c2)OCCO3)sc(=O)n1Cc1ccc2c(c1)OCO2 | i | ? | i | nt | i
Nc1ccc(C(=O)OCc2nc3cc4ccccc4cc3[nH]2)cc1 | 5µM | -93 | i | i | i
CCOC(=O)/C(=N/Nc1ccc(Br)cc1)N1CC(C)OC(C)C1 (stereo not given) | ? | i | i | nt | i
COc1ccc(C)cc1NC(=O)c1cc(S(=O)(=O)N2CCC(C)CC2)cn1C | i | ? | i | nt | i
COCCCNC(=O)C1CCC(Cn2c(=O)c3sccc3n(Cc3ccc(F)cc3)c2=O)CC1 (stereo not given) | ? | i | i | nt | i
Cc1ccc(S(=O)(=O)N(Cc2n[nH]c(=S)n2-c2ccccc2)c2cccc(Cl)c2)cc1 | i | ? | i | i | ?
COc1cc(CNc2ccc3[nH]c(=O)[nH]c3c2)cc(Br)c1OCc1ccccc1F | 6.3µM | i | ? | i | i
COc1ccc(NS(=O)(=O)c2ccc3nc(COc4ccc5ccccc5c4)[nH]c3c2)cc1 | ? | ? | 28µM | i | i
Cc1cc(NC(=O)c2ccccc2F)cc(C)c1OCC(=O)N1CCOCC1 | i | -98 | i | i | i
COc1cc(NC(=O)c2cc(S(=O)(=O)N3CCC(C)CC3)cn2C)cc(OC)c1OC | i | -102 | i | nt | i
Cc1nc(N2CCN(C(=O)CCC(=O)O)CC2)c2c(C)c(C)sc2n1 | i | i | i | i | i
Cc1ccccc1C(=O)Nc1nnc(S(=O)(=O)N(C)Cc2ccccc2)s1 | i | i | i | nt | i
SMILES | Vaccinia mCherry | HCMV inh | VACV Venus inh | LmPK inh | Tb PYK inh
Cc1cccc(C)c1-n1nnnc1C(CCc1ccccc1)N1CCC(n2c(=O)[nH]c3ccccc32)CC1 (stereo not given) | ? | -94 | ? | nt | i
Cc1ccc2nsnc2c1-n1c(C)nc2ccccc2c1=O | nt | i | nt | i | i
Cc1cccc(C)c1-n1c(=O)c2nc3ccccc3nc2c2ccccc21 | nt | -95.8 | nt | nt | nt
Cc1cc(C)n(-c2nc3sc4c(c3c(=O)[nH]2)CCCC4)n1 | nt | nt | nt | i | nt
COc1cc(C(=O)N/N=C/C23CC[C@@H](O)CC2(O)CC[C@@H]2[C@@H]3CCC3(C)C(C4=CC(=O)OC4)CCC23O)ccc1O (stereo not given in full) | 10µM | i | ? | i | i
CCC(=O)N1CCN(c2nc(C)nc3sc(C)c(C)c23)CC1 | i | -68 | i | i | i
